A549 viability = Nrf2 qHTS screen for inhibitors: counterscreen for cytotoxicity. AID 504648, 2011. 390,000 compounds, 0.16% hits. A549 ARE-Fluc cells, CellTiter-Fluor viability, 18-24 h. Potency, µM (titrated, usually from 46 µM), for the others: at the highest dose activity change, negative = cytotoxicity, actives largely listed as inhibitors; note: potency is the fitted concentration of half-maximal effect; % is set by controls: 0 for no effect and ±100 for the full control effect
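A549 ARE-Fluc cells in 5% FBS OPTI-MEM, 5000 cells/well, rested 2 h then exposed to compounds in concentration-response for 18-24 h at 37 °C. Viability by CellTiter-Fluor fluorescence (Ex 405/Em 525) after 30 min; luciferase luminescence (BugLite, 15 min, RT) read afterwards.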
Nrf2 activator = qHTS of Nrf2 Activators | AREc32 ARE-luciferase reporter (MCF7-derived line), luminescence, 24 h | Potency, µM (series often up to 46.1 µM), for inactives: top-dose activation, most hits filed as activators | 410,000 compounds, 0.31% hits; note: potency is the fitted concentration of half-maximal effect; % of control where 0% means no effect; nearly all actives have a fitted effect of over 65% in size
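For detection, Steady-Glo was added and plates sat 30 min at RT; before that, AREc32_Fluc cells grown overnight in OPTI-MEM/5% FBS had been treated with 23 nL compound for 24 hr at 37 deg C.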
LDHA block = qHTS assay for inhibitors of human lactate dehydrogenase; purified LDHA, NADH/diaphorase-resazurin fluorescence; stronger effect = lower value; activity change, % (values are at about 110 or 230 µM); 480,000 compounds, 0.15% hits; in the data active = activity change below about -30%; inconclusive = mostly about -25% to -30%;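 note: plate controls were DMSO wells for no effect and wells without enzyme for full effect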
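Remaining NADH was detected by diaphorase (0.133 mg/mL) converting 37 µM resazurin to fluorescent resorufin, read at 0 and 20 minutes. The preceding 5-minute room-temperature reaction used 2 nM LDHA, 0.2 mM sodium pyruvate and 0.06 mM NADH at pH 7.4.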
Nrf2 block = Nrf2 qHTS screen for inhibitors | 360,000 compounds, 2.1% hits | AID 504444, 2011 | A549 ARE-Fluc reporter, luciferase luminescence, 18-24 h | Potency, µM (doses to about 46 µM), for inactives: at the highest dose activity change, negative = inhibition, hits mostly inhibitors; note: potency is the fitted concentration of half-maximal effect; % is set by controls: 0 for no effect and ±100 for the full control effect; nearly all actives have a fitted effect of over 60% in size
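Two sequential reads on A549 ARE_Fluc cells exposed to compound for 18-24 h: a CellTiter-Fluor fluorescence read for viability, then a luciferase luminescence read for Nrf2/ARE activity.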
ALOX12 inh = Primary qHTS assay for inhibitors of human arachidonate 12S-lipoxygenase (ALOX12): Round 2; Polyunsaturated fatty acid lipoxygenase ALOX12 (Homo sapiens), P18054; purified 12hLO, xylenol orange hydroperoxide absorbance; Potency, µM (highest dose often 108 µM), for inactives: at the top dose activity change, negative = inhibition, most hits filed as inhibitors; 580,000 compounds, 1.1% hits; AID 1671190, 2021; note: potency is the fitted concentration of half-maximal effect; % is set by controls: 0 for no effect and ±100 for the full control effect
Target sequence (P18054 whole entry, looked up): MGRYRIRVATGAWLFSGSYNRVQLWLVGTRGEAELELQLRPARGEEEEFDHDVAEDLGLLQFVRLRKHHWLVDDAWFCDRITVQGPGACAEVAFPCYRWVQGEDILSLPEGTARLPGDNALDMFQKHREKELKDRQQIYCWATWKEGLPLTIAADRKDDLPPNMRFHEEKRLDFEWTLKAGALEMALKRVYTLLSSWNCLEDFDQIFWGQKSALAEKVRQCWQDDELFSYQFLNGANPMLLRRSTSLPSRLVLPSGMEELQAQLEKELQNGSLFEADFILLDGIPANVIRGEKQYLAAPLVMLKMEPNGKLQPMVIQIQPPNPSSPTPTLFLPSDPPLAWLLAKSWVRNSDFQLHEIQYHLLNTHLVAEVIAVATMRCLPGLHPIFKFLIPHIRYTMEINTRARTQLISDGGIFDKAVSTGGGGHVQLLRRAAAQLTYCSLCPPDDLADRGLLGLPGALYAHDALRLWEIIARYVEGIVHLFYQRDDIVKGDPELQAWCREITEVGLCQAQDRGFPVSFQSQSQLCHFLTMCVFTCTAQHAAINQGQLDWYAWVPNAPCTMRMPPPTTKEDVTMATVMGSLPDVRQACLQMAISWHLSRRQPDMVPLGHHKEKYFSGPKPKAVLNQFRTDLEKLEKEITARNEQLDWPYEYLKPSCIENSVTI
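Purified human 12hLO at 150 nM in 25 mM Hepes, 0.01% Triton X-100, pH 7.0, preincubated 15 min at room temperature with compound. Reaction started with 40 uM arachidonic acid, 30 min at room temperature. Hydroperoxide measured by Fe-xylenol orange, 573/405 nm absorbance ratio.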
ERG Ets-DNA blk = qHTS for Small Molecule Inhibitors of the ERG Ets/DNA interaction. Potency, µM (highest dose often 76.9 µM), inactives show at the top dose FP activity, negative = inhibition, actives largely listed as inhibitors. fluorescence polarization, His-ERG Ets domain / labelled DNA. 370,000 compounds, 0.028% hits. Transcriptional regulator ERG (Homo sapiens), P11308. AID 624246, 2012; active = well fitted inhibition curve with a large enough effect in the polarisation, with a control signal flat; inconclusive = small, poorly fitted or top-dose-only effect, or effect the other way, or a change in a side signal; inactive = no such curve, though single readings can be large or run the other way; the % refers to the polarisation;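 note: polarization taken with two DNA probes labelled with fluorescein and Texas red; potency is the fitted concentration of half-maximal effect; % of control where 0% means no effect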
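His-tagged ERG Ets domain (1 uM in the protein solution; 300mM KCl, 50mM Tris-HCl, 1mM EDTA, 1mM DTT, pH 7.5) received compound, then a probe mix of 5 nM fluorescein-DNA and 100nM Texas-615-DNA. Fluorescence polarization was read for both dyes.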
Starred values were filed as active, the others as inactive; [ ] = another dose, or the depositor's remark. Most compounds without a hit are left out; they make up all but 2.7% or so of the library. Unless noted, calls come from the whole dose curve; as a rule, active = well fitted curve in the direction sought with a large enough effect; inconclusive = small, poorly fitted or top-dose-only effect, or another doubt; inactive = no such curve, though single readings can be large; an effect the other way counts as inactive or inconclusive.

Results for COc1ccc(-n2c3c(c(=O)[nH]c2=O)C(C(F)(F)F)(C(F)(F)F)N=C(CC(C)C)N3)cc1 ?
A549 viability: 1.2%; Nrf2 activator: 2.9%; LDHA block: -2.5; Nrf2 block: inconclusive; ALOX12 inh: 0.0%; ERG Ets-DNA blk: -5.1%

Results for COc1ccc(C(=O)c2sc(Nc3c(C)cccc3C)nc2N)cc1OC ?
LDHA block: 1.4; ALOX12 inh: 0.7%

How did CNS(=O)(=O)c1cc(NS(=O)(=O)c2ccc(Br)cc2Cl)ccc1C do in these assays?
LDHA block: -15.0; ALOX12 inh: inconclusive

How did O=C(CCSc1nc(-c2ccco2)cc(C(F)(F)F)n1)Nc1cccc(O)c1 do in these assays?
A549 viability: 3.0%; Nrf2 activator: 0.5%; LDHA block: 3.1; Nrf2 block: 4.9%; ALOX12 inh: -17.8%; ERG Ets-DNA blk: -4.5%

How did CCCSc1nc(-c2ccccc2)cc(C(F)(F)F)c1C#N do in these assays?
A549 viability: 10.2%; Nrf2 activator: 11.2µM*; LDHA block: -3.9; ALOX12 inh: -24.0%; ERG Ets-DNA blk: -3.5%

Results for c1cncc(-c2ccc3ncnc(NCc4cccs4)c3c2)c1 ?
A549 viability: 1.9%; Nrf2 activator: 0.2%; LDHA block: -7.7; Nrf2 block: 2.7%; ALOX12 inh: -7.5%

How did Cc1c2cnn(CC(=O)Nc3c(F)c(F)cc(F)c3F)c(=O)c2c(C)n1Cc1ccccc1F do in these assays?
A549 viability: 8.9%; Nrf2 activator: -0.1%; LDHA block: -4.8; Nrf2 block: 18.2%; ALOX12 inh: 20µM*; ERG Ets-DNA blk: 9.7%

Results for Cc1cc(C)n(-c2ccc(C(=O)N3CCN(S(=O)(=O)c4ccc(C(C)C)cc4)CC3)cc2)n1 ?
A549 viability: -16.6%; Nrf2 activator: 0.0%; LDHA block: -5.0; Nrf2 block: 23.1µM*; ALOX12 inh: 10.4%; ERG Ets-DNA blk: 3.8%

Results for O=C(Nc1ccccc1)c1cccc(OCc2ccccc2)c1 ?
LDHA block: 10.0; ALOX12 inh: -23.1%

What do the screens show for `Cn1nc(-c2ccc(F)cc2)nc2c(=O)n(C)c(=O)nc1-2`?
A549 viability: 2.91µM*; LDHA block: 25.1; Nrf2 block: 2.31µM*

How did COc1ccccc1CNC(=O)COc1ccc2c(C)cc(=O)oc2c1 do in these assays?
LDHA block: -0.7; ALOX12 inh: 11.1%

What do the screens show for `c1ccc2oc(Cc3ccc(Cc4nc5ccccc5o4)cc3)nc2c1`?
A549 viability: -17.6%; Nrf2 activator: -0.2%; LDHA block: 1.7; Nrf2 block: 25.9µM*; ALOX12 inh: 0.0%; ERG Ets-DNA blk: 10.6%

How did CC1CCCCN1c1nnc(NC(=O)Nc2ccccc2F)s1 (configuration not stated) do in these assays?
A549 viability: -24.7%; Nrf2 activator: -0.7%; LDHA block: 0.1; Nrf2 block: 20.6µM*; ALOX12 inh: -0.2%; ERG Ets-DNA blk: -0.4%

What do the screens show for `O=c1c2ccccc2sc2ccc(NCCCN3CCOCC3)cc12`?
A549 viability: 0.9%; Nrf2 activator: -1.4%; LDHA block: 5.9; Nrf2 block: inconclusive; ALOX12 inh: 14.1µM*; ERG Ets-DNA blk: 24.6%

How did CCOC(=O)C1CCCCN1Cc1cccc(Oc2ccccc2)c1 (configuration not stated) do in these assays?
A549 viability: 22.5%; Nrf2 activator: -1.8%; LDHA block: -0.2; Nrf2 block: inconclusive; ALOX12 inh: 14.1µM*; ERG Ets-DNA blk: 3.2%

Results for COc1ccc(Br)cc1C1CC(=O)N2CN(C)CSC2=C1C#N (configuration not stated) ?
A549 viability: -2.9%; Nrf2 activator: 0.1%; LDHA block: 9.6; Nrf2 block: 17.2%; ALOX12 inh: 28.2µM*; ERG Ets-DNA blk: 11.2%

How did CSc1nnc(N2C(=O)C(O)=C(C(=O)c3ccco3)C2c2ccccc2F)s1 (configuration not stated) do in these assays?
A549 viability: -7.3%; Nrf2 activator: 14.1µM*; LDHA block: -5.8; Nrf2 block: 15.0%; ALOX12 inh: inconclusive; ERG Ets-DNA blk: 20.6%

What do the screens show for `COc1ccc(NC(=O)/C=C/c2ccc(OC(F)F)cc2)cn1`?
A549 viability: -18.2%; Nrf2 activator: 4.0%; LDHA block: 5.7; Nrf2 block: 18.4µM*; ALOX12 inh: -23.5%; ERG Ets-DNA blk: 0.3%

Results for COc1ccc(CN(C)C(=O)c2cc(-c3ccccc3)nc3ccc(C)cc23)c(OC)c1OC ?
A549 viability: -8.6%; Nrf2 activator: 2.7%; LDHA block: -2.2; Nrf2 block: -15.3%; ERG Ets-DNA blk: -0.7%

How did COc1ccc(S(=O)(=O)N2CCc3ccccc32)cc1C(=O)N1CCN(C(=O)c2ccco2)CC1 do in these assays?
LDHA block: -9.5; ALOX12 inh: inconclusive

Results for Cc1ccccc1C(=O)NC(=S)Nc1ccc(Oc2ccc(Cl)cc2)cc1 ?
A549 viability: 2.8%; Nrf2 activator: -0.3%; LDHA block: -3.0; Nrf2 block: inconclusive; ALOX12 inh: inconclusive; ERG Ets-DNA blk: 5.9%

Results for COc1ccc(-c2ccc(C(=S)N3CCN(C(C)=O)CC3)o2)cc1 ?
A549 viability: -14.5%; Nrf2 activator: 3.3%; LDHA block: 1.5; Nrf2 block: 5.4%; ALOX12 inh: 14.1µM*

How did COC(=O)c1ccc([C@H]2Nc3ccc(S(=O)(=O)Nc4ccc(F)cc4)cc3[C@H]3C=CC[C@H]32)cc1 do in these assays?
A549 viability: -3.2%; Nrf2 activator: 0.9%; LDHA block: 5.1; Nrf2 block: 13.5%; ALOX12 inh: 5.0%; ERG Ets-DNA blk: 3.3%

Results for Cc1ccsc1/C=N/Nc1ccc(F)cc1F ?
A549 viability: -0.9%; Nrf2 activator: 12.3%; LDHA block: 9.8; Nrf2 block: inconclusive; ALOX12 inh: 39.8µM*; ERG Ets-DNA blk: 4.2%

Results for COC(=O)C1=C(C)N(Cc2ccccc2)C(=S)N[C@H]1c1cccc(F)c1 ?
A549 viability: -18.6%; Nrf2 activator: 2.1%; LDHA block: -6.4; Nrf2 block: inconclusive; ALOX12 inh: inconclusive; ERG Ets-DNA blk: 7.9%

What do the screens show for `COC(=O)[C@@]12CCCN1[C@H](c1ccc(-c3cccc(Cl)c3)c(OC)c1)[C@H]1C(=O)N(C)C(=O)[C@H]12`?
A549 viability: -6.4%; Nrf2 activator: 5.2%; LDHA block: 1.6; Nrf2 block: 19.4%; ALOX12 inh: -15.7%; ERG Ets-DNA blk: -5.7%

Results for CCCCCC(=O)N1C[C@@H](O)[C@H](n2cc(-c3ccc(F)cc3)nn2)C[C@@H]1c1ccc(Cl)cc1 ?
Nrf2 activator: -2.3%; LDHA block: -6.8; ALOX12 inh: 10µM*

How did O=C(NC(=S)Nc1cccnc1Cl)c1ccco1 do in these assays?
A549 viability: 14.1%; Nrf2 activator: 12.6µM*; LDHA block: -7.5; Nrf2 block: inconclusive; ALOX12 inh: inconclusive; ERG Ets-DNA blk: 1.8%

How did COc1cncc(Nc2cnc3ccc(-c4ccc(OC)c(OC)c4)nn23)c1 do in these assays?
ALOX12 inh: 78.2%[176 µM]

Results for Cc1ccc(S(=O)(=O)N2[C@@H]3CC[C@H]2CC(NC(=O)c2ccncc2)C3)c(C)c1 (some centres not stated) ?
ALOX12 inh: 17.8µM*

Bioassay records deposited in PubChem by National Center for Advancing Translational Sciences (NCATS).
